The results in this text go back to PubChem BioAssay (NCATS).

Holding throughout (assay): qHTS profiling for inhibitors of Plasmodium falciparum proliferation (AID 504749); note: nearly all actives have a fitted effect of over 60% in size
Conditions in all cases: P. falciparum in erythrocytes, SYBR Green DNA, 72 h; series mostly up to 28.7 µM
(In qHTS, concentration-response curves come from the screen itself.)

One experiment has as its system CP185. The method, boiled down: (§1)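 Quantitative HTS: compounds pinned into medium, infected erythrocytes added (0.3% parasitemia, 2.5% hematocrit), 72 h culture at 37 C under 5% CO2. Saponin/Triton lysis with SYBR Green I, overnight RT, then fluorescence read.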
A further experiment deals with CP191. The method, boiled down:
as §1

The next experiment concerns CP194. The method, boiled down: as §1
Another experiment has as its system CP211. In a few lines: as §1
The test system of the next experiment is CP217. In a few lines:
as §1

Another experiment has as its system CP238. The method, boiled down: as §1
The next experiment has as its system CP247. In a few lines: as §1
A further experiment relates to CP256. The method, boiled down: as §1
Another experiment deals with CP260. In a few lines:
as §1

In another experiment the test system is CP265. The method, boiled down: as §1
Another experiment concerns CP203. The method, boiled down: as §1
For the next experiment, the system named is CP215. In a few lines: as §1
Another experiment deals with CP237. The method, boiled down:
as §1

The next experiment has as its system CP268. In a few lines:
as §1

The next experiment concerns CP250. The method, boiled down: as §1
For the next experiment, the system named is CP252. In a few lines:
as §1

Another experiment relates to CP192. In a few lines:
as §1

For another experiment, the system named is CP201. In a few lines:
as §1

For a further experiment, the system named is CP262. In a few lines: as §1
The next experiment deals with CP266. In a few lines:
as §1

Results filed as inconclusive are left out. The source made the active and inactive calls. Calls come from the whole dose curve; as a rule, active = well fitted inhibition curve with a large enough effect; inconclusive = small, poorly fitted or top-dose-only effect; inactive = flat fitted curve, though single readings scatter.
Potency is the fitted concentration of half-maximal effect.

For `COC(=O)C1=C(C#N)NC(C)=C(C(=O)OC(C)C)C1c1cccc([N+](=O)[O-])c1` (configuration not stated), the Potency was 7.94 µM (active) with CP185; 11.2 µM (active) in the experiment on CP191; 12 µM (active) in the experiment with CP194; 9.53 µM (active) in the experiment on CP211; 11.2 µM (active) in the experiment with CP217; 10 µM (active) with CP238. The Potency in the experiment with CP247 is 8.91 µM (active); in the experiment with CP256, 7.94 µM (active); with CP260, 11.2 µM (active); in the experiment on CP265 it was 10 µM (active).

For the molecule `O=C(Nc1cccc(C(F)(F)F)c1)c1cc(Br)cc(Br)c1O`, the Potency with CP203 was 15.1 µM (active); in the experiment with CP211 it was 12 µM (active); in the experiment with CP215 it was 12 µM (active); in the experiment on CP217, 8.91 µM (active); in the experiment on CP247, 8.91 µM (active).

For `O=S(=O)(O)c1cc(O)c2c(N=Nc3ccc(Nc4ccccc4)c4c(S(=O)(=O)O)cccc34)cc(S(=O)(=O)O)cc2c1`, the Potency result with CP237, in the experiment with CP238 and with CP268 was “inactive” each time.

As for `CCCCCC(CC)COC(=O)CC(C(=O)OCC(CC)CCCC)S(=O)(=O)O` (configuration not stated), the Potency entry in the experiment with CP185, with CP191, in the experiment on CP217, with CP237, with CP238 and in the experiment with CP250 was “inactive” in each case. In addition, the Potency entry with CP252, in the experiment with CP256, in the experiment on CP260 and in the experiment on CP265 was “inactive” throughout. Moreover, in the experiment with CP247, the Potency is 11.2 µM (active).

`CCOc1ccc2c(c1)C(C)=CC(C)(C)N2`: the Potency result in the experiment on CP185, in the experiment on CP191, in the experiment with CP192, in the experiment on CP194, in the experiment on CP201 and in the experiment with CP211 was “inactive” each time. The Potency entry in the experiment on CP217, in the experiment on CP237, in the experiment with CP238, in the experiment with CP247, with CP250 and in the experiment with CP252 was “inactive” each time. Also, the Potency entry with CP256, in the experiment on CP260, in the experiment on CP262, in the experiment on CP266 and in the experiment with CP268 was “inactive” in each case.

Turning to `CN(C)CCCN1c2ccccc2C(C)(C)c2ccccc21`, the Potency entry in the experiment with CP185, with CP192, in the experiment with CP201, with CP211, with CP215 and in the experiment on CP217 was “inactive” in each case. Further, the Potency entry with CP252, with CP260 and with CP262 was “inactive” in each case.

For `COc1cc(-c2ccc(-[n+]3nc(-c4ccccc4)nn3-c3ccc([N+](=O)[O-])cc3)c(OC)c2)ccc1-[n+]1nc(-c2ccccc2)nn1-c1ccc([N+](=O)[O-])cc1`, the Potency with CP185 is 10 µM (active); with CP191, 11.2 µM (active); with CP192 it was 19 µM (active); with CP201, 16.9 µM (active); in the experiment with CP211, 13.5 µM (active); in the experiment with CP247, 11.2 µM (active). Also, the Potency with CP252 is 8.91 µM (active); with CP260, 12.6 µM (active); with CP268, 16.9 µM (active). For the same molecule, the Potency entry with CP262 was “inactive”.

Turning to `CC1=C(/C=C/C(C)=C/C=C/C(C)=C/CO)C(C)(C)CCC1`, the Potency entry in the experiment on CP192, with CP194, in the experiment on CP201, with CP211, in the experiment with CP262 and in the experiment on CP266 was “inactive” throughout. For the same molecule, the Potency entry with CP268 is “inactive”. For the same molecule, the Potency in the experiment on CP217 and with CP252 was 10 µM (active) each time.

For the molecule `CCCCC(CC)COC(=O)CC(C(=O)OCC(CC)CCCC)S(=O)(=O)O` (configuration not stated), the Potency result in the experiment on CP192, in the experiment on CP194, in the experiment with CP201, with CP211, in the experiment with CP215 and with CP262 was “inactive” in each case. Moreover, the Potency entry in the experiment with CP266 and in the experiment on CP268 was “inactive” each time.

`Clc1cc(Cl)c(OCC#CI)cc1Cl`: in the experiment with CP192, the Potency entry was “inactive”. In addition, the Potency was 7.08 µM (active) in the experiment on CP247, 11.2 µM (active) with CP250 and 10 µM (active) in the experiment with CP265.

`CCCCCCOc1ccc(C(=N)N(CCCC)CCCC)c2ccccc12`: the Potency in the experiment on CP185 is 10 µM (active); in the experiment with CP191 it was 4.47 µM (active); in the experiment with CP192 it was 19 µM (active); in the experiment on CP201, 16.9 µM (active); in the experiment with CP217, 7.94 µM (active); in the experiment with CP237 it was 11.2 µM (active). The Potency in the experiment with CP247 is 10 µM (active); in the experiment on CP250, 8.91 µM (active); in the experiment with CP252 it was 10 µM (active); in the experiment on CP260 it was 4.47 µM (active).

In the case of `CCN(CC)CCOc1ccc(-c2nc3cc(Cl)ccc3s2)cc1`, the Potency result in the experiment with CP185, with CP192, in the experiment on CP194, in the experiment with CP201, in the experiment on CP211 and in the experiment with CP215 was “inactive” each time. Besides, the Potency result in the experiment on CP217, in the experiment with CP238, with CP250, with CP252, in the experiment on CP256 and in the experiment with CP262 was “inactive” in each case. The Potency result in the experiment on CP265 and in the experiment with CP266 was “inactive” throughout.

With `C#C[C@]1(O)CC[C@H]2[C@@H]3CCC4=CCCC[C@@H]4[C@H]3C(=C)C[C@@]21CC`, in the experiment on CP191, the Potency is 10 µM (active). Further, the Potency result with CP192, in the experiment on CP194, in the experiment with CP201, in the experiment with CP211, in the experiment on CP215 and in the experiment on CP237 was “inactive” in each case. Moreover, the Potency result with CP260, with CP262 and with CP266 was “inactive” each time.

Consider `CN=C(NC#N)Nc1ccc(C2=NNC(=O)C[C@@H]2C)cc1`, for which the Potency entry in the experiment on CP185, in the experiment with CP191, in the experiment with CP217, in the experiment on CP237, in the experiment on CP238 and with CP247 was “inactive” throughout. Besides, the Potency result in the experiment on CP250, in the experiment with CP252, with CP256, in the experiment on CP260 and with CP265 was “inactive” each time.

Turning to `CN1C(=O)CN2CCc3ccccc3C2c2cc(Cl)ccc21` (configuration not stated), the Potency entry in the experiment with CP185, in the experiment with CP191, in the experiment on CP192, with CP194, in the experiment on CP201 and in the experiment on CP211 was “inactive” each time. Further, the Potency result with CP215, in the experiment with CP238, in the experiment with CP247, in the experiment with CP250, in the experiment on CP252 and in the experiment with CP256 was “inactive” each time. Besides, the Potency entry in the experiment on CP262, in the experiment on CP265, with CP266 and in the experiment with CP268 was “inactive” throughout.
